Pf Dd2 growth – P. falciparum Dd2 growth inhibitors, primary screen, SYBR Green fluorescence, single dose replicates; activity change, % at 10 µM; 72 h; active compounds read low; hit rate 2.3% among 94,000; in the data active means activity change below about -80%; inconclusive means no clear call, values can overlap the other calls
C diff growth – C. difficile growth inhibitors, primary screen, HTS; Clostridium difficile clinical isolate growth, OD600, 24 h; active compounds read low; hit rate 0.25% among 86,000; growth activity, negative = inhibition, % at 16 µg/mL (by protocol);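 active means mean growth activity at or below -80% and every replicate also at or below -80%; inconclusive means mean at or below -80% but some replicate above -80%; inactive means mean growth activity above -80%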;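 further: 0% = DMSO wells and -100% = levofloxacin 16 µg/mL wells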
* marks the source's active call; other numbers are inactive results; ? = inconclusive; . = no result shown; ! = a repeat was not active. A selection: hits, their analogues and other compounds. The true share with any hit is near 2.3%.

SMILES	Pf Dd2 growth	C diff growth
O=C(c1ccccc1F)N1CC(=O)N2[C@H](C1)[C@@H](c1ccc(-c3ccc(F)cc3)cc1)[C@@H]2CO	-89.1*	-9.1
COc1ccc(NC(=O)N(C)C[C@@H]2OCc3ccccc3-c3c(n(C)c4ccccc34)C(=O)N([C@@H](C)CO)C[C@H]2C)c(OC)c1	-77.8	-2.6
O=C(C[C@@H]1CC[C@@H]2[C@H](COC[C@H](O)CN2S(=O)(=O)c2cccc(Cl)c2)O1)NC1CCC1	-8.7	6.6
COc1ccccc1NC(=O)N1CCCCN2[C@@H](CO)[C@@H](c3ccc(-c4cccc(C)c4)cc3)[C@@H]2C1	-83.2*	-80.4*
C[C@@H]1CCCCO[C@@H](CN(C)S(=O)(=O)c2ccc(Cl)cc2)[C@H](C)CN([C@H](C)CO)C(=O)c2cc(NC(=O)Nc3ccc(F)cc3)ccc2O1	-81.1*	7.9
C[C@@H]1CN([C@H](C)CO)C(=O)c2cc(NC(=O)Nc3ccc(F)cc3)ccc2O[C@@H](C)CCCCO[C@H]1CN(C)S(=O)(=O)c1ccc(Cl)cc1	-72.9	-7.3
O=C(C1CCC1)N1CC[C@H]2[C@H](CO)Nc3ccc(C4=CCCCC4)cc3[C@H]21	-36.4	-3.6
C[C@H]1CN([C@@H](C)CO)C(=O)c2cccc(NC(=O)Nc3cccc4ccccc34)c2O[C@H]1CN(C)S(=O)(=O)c1cccs1	-9.6	.
C[C@H](NC(=O)C[C@@H]1C[C@@H]2c3cc(N(C)C)ccc3O[C@@H]2[C@H](CO)O1)c1ccccc1	15.2	-4.1
COc1ccc(NC(=O)N(C)C[C@H]2OCc3ccccc3-c3c(n(C)c4ccccc34)C(=O)N([C@H](C)CO)C[C@@H]2C)c(OC)c1	-86.4*	9.5
CN(C)C(=O)C[C@H]1C[C@@H]2c3cc(NC(=O)C4CCOCC4)ccc3O[C@@H]2[C@@H](CO)O1	22.3	-2.1
CCCN(C)C[C@@H]1Oc2ncc(-c3ccccc3OC)cc2C(=O)N([C@@H](C)CO)C[C@@H]1C	-43.7	3.6
C[C@@H]1CCCCO[C@H](CN(C)C(=O)Nc2ccc(C(F)(F)F)cc2)[C@@H](C)CN([C@H](C)CO)C(=O)c2cc(NC(=O)NC3CCCCC3)ccc2O1	-78.2	-7.4
COCC(=O)N1CC2(CN(Cc3ccccc3)C2)c2c([nH]c3cc(OC)ccc23)[C@@H]1CO	10.1	-7.4
C[C@@H]1CN([C@@H](C)CO)C(=O)c2cc(NC(=O)c3ccncc3)ccc2O[C@@H](C)CCCCO[C@@H]1CN(C)Cc1ccc(C(F)(F)F)cc1	-14.4	1.6
CCCN(C)C[C@H]1OCCCC[C@H](C)Oc2ccc(NS(=O)(=O)c3c(C)noc3C)cc2C(=O)N([C@H](C)CO)C[C@H]1C	-71.0	-0.6
C[C@H](CO)N1C[C@H](C)[C@H](CN(C)Cc2ccc(C(=O)Nc3ccccc3N)cc2)Oc2ccc(NC(=O)c3ccncc3)cc2CC1=O	-49.4	-0.1
C[C@@H]1CN([C@@H](C)CO)C(=O)Cc2cc(NC(=O)Nc3ccc(F)cc3)ccc2O[C@H]1CN(C)CC1CCCCC1	-88.7*	9.7
C[C@@H]1CN([C@@H](C)CO)C(=O)c2cccc(NC(=O)CCCCCC(=O)Nc3ccccc3N)c2O[C@H]1CN(C)Cc1ccc(Cl)c(Cl)c1	-86.9*	-2.0
COc1ccc(NC(=O)N(C)C[C@H]2OCc3ccccc3-c3c(n(C)c4ccccc34)C(=O)N([C@@H](C)CO)C[C@H]2C)c(OC)c1	-88.9*	-15.9
C[C@H]1CCCCO[C@H](CN(C)C(=O)Nc2ccc(F)cc2)[C@@H](C)CN([C@@H](C)CO)C(=O)c2cc(NC(=O)C3CCCCC3)ccc2O1	-85.7*	-6.4
O=C(C[C@H]1CC[C@H]2[C@@H](COC[C@@H](O)CN2C(=O)c2ccc(F)cc2)O1)NC1Cc2ccccc2C1	12.6	5.9
C[C@@H]1CN([C@@H](C)CO)C(=O)c2cc(NC(=O)Nc3cccc4ccccc34)ccc2O[C@@H](C)CCCCO[C@@H]1CN(C)S(=O)(=O)c1cn(C)cn1	-90.5*	7.9
CC(=O)Nc1ccc2c(c1)C(=O)N(C)[C@H]1CC[C@H](CC(=O)NCC3CC3)O[C@@H]1CO2	0.4	-1.4
C[C@H](CO)N1C[C@H](C)[C@@H](CN(C)Cc2ccc(C(=O)Nc3ccccc3N)cc2)Oc2ccc(NS(C)(=O)=O)cc2CC1=O	-17.9	-2.1
SMILES	Pf Dd2 growth	C diff growth
C[C@H]1CCCCO[C@@H](CN(C)Cc2ccc3c(c2)OCO3)[C@@H](C)CN([C@@H](C)CO)C(=O)c2cc(NC(=O)Nc3ccc(C(F)(F)F)cc3)ccc2O1	-89.3*	-18.6
C[C@@H]1CCCCO[C@H](CN(C)C(=O)Nc2ccc(C(F)(F)F)cc2)[C@H](C)CN([C@H](C)CO)C(=O)c2cc(NC(=O)C3CCCCC3)ccc2O1	-72.2	13.3
COc1ccc(C#Cc2cccc(-c3nc(C(=O)N[C@@H]4CCN(Cc5ccccc5)C4)cc4c3[C@@H](CCO)N(S(=O)C(C)(C)C)C4)c2)cc1OC (stereo partly specified)	-88.2*	-2.4
CC(C)(O)C#Cc1cccc(-c2nc(C(=O)N[C@@H]3CCN(Cc4ccccc4)C3)cc3c2[C@@H](CCO)N(S(=O)C(C)(C)C)C3)c1 (stereo partly specified)	-72.4	2.8
COc1ccc(NC(=O)Nc2ccc3c(c2)C(=O)N([C@H](C)CO)C[C@@H](C)[C@@H](CN(C)S(=O)(=O)c2ccc(OC)cc2)OCCCC[C@H](C)O3)cc1	-18.8	0.3
C[C@@H]1CCCCO[C@@H](CN(C)S(=O)(=O)c2ccc(Cl)cc2)[C@@H](C)CN([C@H](C)CO)C(=O)c2cc(NC(=O)CCC(F)(F)F)ccc2O1	-78.2	3.6
C[C@H]1CN([C@@H](C)CO)C(=O)c2cc(NC(=O)CCCCCC(=O)Nc3ccccc3N)ccc2O[C@H]1CN(C)Cc1ccc(Cl)c(Cl)c1	-16.6	.
C[C@@H]1CN([C@@H](C)CO)C(=O)c2cc(NC(=O)Cc3ccccc3)ccc2O[C@H]1CN(C)Cc1ccc(C(F)(F)F)cc1	-21.4	-5.4
C[C@@H]1CCCCO[C@H](CN(C)C(=O)Nc2ccc(C(F)(F)F)cc2)[C@@H](C)CN([C@@H](C)CO)C(=O)c2cc(NC(=O)C3CCCCC3)ccc2O1	-84.8*	-7.6
COc1ccc2c3c([nH]c2c1)[C@H](CO)N(C(=O)CN(C)C)CC31CCN(CC2CCCCC2)CC1	-89.0*	7.1
C[C@@H]1CN([C@H](C)CO)C(=O)c2cc(N(C)C)ccc2O[C@H]1CN(C)C(=O)Nc1ccccc1	12.6	-1.7
COc1ccc(NC(=O)Nc2ccc3c(c2)CC(=O)N([C@@H](C)CO)C[C@H](C)[C@H](CN(C)CC2CC2)O3)cc1	-77.8	-4.5
O=C(c1cccnc1)N1CC(=O)N2[C@H](C1)[C@@H](c1ccc(-c3cccnc3)cc1)[C@@H]2CO	-87.2*	-6.0
C[C@@H]1CN([C@@H](C)CO)C(=O)Cc2cc(NC(=O)Nc3ccc4c(c3)OCO4)ccc2O[C@H]1CN(C)Cc1ccc(Oc2ccccc2)cc1	-80.7*	11.0
O=C(C[C@@H]1C[C@@H]2c3cc(NC(=O)NC4CCCCC4)ccc3O[C@@H]2[C@@H](CO)O1)NCc1cccnc1	28.4	-1.3
C[C@@H]1CN([C@@H](C)CO)C(=O)c2cc(NC(=O)Cc3ccccc3)ccc2O[C@@H]1CN(C)C	14.9	0.2
C[C@H]1CN([C@@H](C)CO)C(=O)c2cc(NC(=O)Nc3cccc4ccccc34)ccc2O[C@@H]1CN(C)C(=O)NC1CCCCC1	-9.3	-1.6
COc1ccc(S(=O)(=O)N(C)C[C@@H]2OCc3ccccc3-c3c(n(C)c4ccccc34)C(=O)N([C@@H](C)CO)C[C@@H]2C)cc1	-87.2*	.
CCCNC(=O)C[C@@H]1CC[C@H]2[C@H](COc3ccc(NC(=O)Nc4ccccc4)cc3C(=O)N2C)O1	-1.0	0.4

Screens deposited in PubChem BioAssay by Broad Institute.
